The panel holds about 79,000 compounds, 15% with a hit somewhere; the sample as a whole holds those more often. Calls of active or inactive are those of the source. No stated cut-off is given here; in the data, active means growth inhibition above about 70%; inactive means the rest.
Experiments:
[1] = NCI Yeast Anticancer Drug Screen. Data for the wt1 strain (AID 149);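 further: 0% = growth of vehicle-treated wt1 cultures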; conditions: S. cerevisiae wt1 strain (SPY 50644) growth inhibition, stronger effect = higher value
Summary of the method: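 Yeast wt1 strain exposed to compounds; growth inhibition measured relative to vehicle-treated controls.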

[2] = NCI Yeast Anticancer Drug Screen. Data for the rad50EPP+ strain (AID 151);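 further: 0% = growth of vehicle-treated control cultures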; conditions: S. cerevisiae rad50 mutant strain, stronger effect = higher value
Summary of the method: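 Genetically defined yeast (rad50EPP+, DNA damage repair alteration) is grown with compound, and inhibition of growth is expressed relative to vehicle-treated controls.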

[3] = NCI Yeast Anticancer Drug Screen. Data for the mgt1 strain (AID 153); conditions: S. cerevisiae mgt1 mutant growth inhibition, stronger effect = higher value
Summary of the method: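 In the mgt1 strain, test compounds were added and growth inhibition was determined relative to vehicle-treated controls.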

[4] = NCI Yeast Anticancer Drug Screen. Data for the rad50 strain (AID 155);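 further: 0% = growth of vehicle-only cultures of the same strain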; conditions: S. cerevisiae rad50 strain growth inhibition, stronger effect = higher value
Summary of the method: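 Yeast carrying a defined DNA repair defect were exposed to test compounds, and growth was compared with vehicle-treated controls to give percent inhibition.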

[5] = NCI Yeast Anticancer Drug Screen. Data for the mec2-1 strain (AID 157); conditions: S. cerevisiae mec2-1 strain, stronger effect = higher value
Summary of the method: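 Each compound was tested on mec2-1 yeast, a strain altered in DNA damage repair or cell cycle control. Growth inhibition is reported relative to vehicle.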

[6] = NCI Yeast Anticancer Drug Screen. Data for the rad14 strain (AID 159);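 further: 0% = growth of vehicle-treated control cultures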; conditions: S. cerevisiae rad14 strain growth inhibition, stronger effect = higher value
Summary of the method: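 Yeast cells carrying a defined DNA-repair defect were exposed to compounds, and growth inhibition was calculated relative to vehicle-treated control cultures.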

[7] = NCI Yeast Anticancer Drug Screen. Data for the sgs1 mgt1 strain (AID 161);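 further: 0% = growth of cultures given vehicle only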; conditions: S. cerevisiae sgs1 mgt1 strain, stronger effect = higher value
Summary of the method: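 Read-out: growth inhibition vs vehicle controls. Cells: mutant yeast strain deficient in DNA damage repair.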

[8] = NCI Yeast Anticancer Drug Screen. Data for the CLN2oe strain (AID 163);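 further: 0% = growth of vehicle-only control cultures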; conditions: S. cerevisiae CLN2oe strain, stronger effect = higher value
Summary of the method: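 First, the altered yeast strain was treated with each compound; second, its growth was measured; finally, inhibition was derived by comparison with vehicle controls.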

[9] = NCI Yeast Anticancer Drug Screen. Data for the cln2 rad14 strain (AID 165);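 further: 0% = growth equal to vehicle treated cultures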; conditions: S. cerevisiae cln2 rad14 strain, stronger effect = higher value
Summary of the method: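 Test compounds were added to cln2 rad14 yeast cultures; inhibition of growth was then determined by comparison with vehicle treatment.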

[10] = NCI Yeast Anticancer Drug Screen. Data for the bub3 strain (AID 167); conditions: S. cerevisiae bub3 mutant strain, stronger effect = higher value
Summary of the method: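 Compounds were applied to a genetically altered yeast strain carrying a cell-cycle control defect. Growth inhibition was scored against vehicle-treated controls.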

[11] = NCI Yeast Anticancer Drug Screen. Data for the wt2 strain (AID 169);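 further: 0% = growth of vehicle-treated yeast cultures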; conditions: S. cerevisiae wt2 strain growth inhibition, stronger effect = higher value
Summary of the method: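 The panel's yeast strains carry defined changes in DNA repair or cell cycle genes. Each strain is grown with compound, and growth loss is scored relative to vehicle.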

[12] = NCI Yeast Anticancer Drug Screen. Data for the mlh1 strain (AID 171);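 further: 0% = growth of vehicle-treated control cultures of the same strain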; conditions: S. cerevisiae mlh1 strain growth inhibition, stronger effect = higher value
Summary of the method: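 Inhibition values reflect reduced yeast growth in the presence of compound, referenced to vehicle controls, using a strain chosen for its alteration in DNA repair or cell cycle control.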

[13] = NCI Yeast Anticancer Drug Screen. Data for the sgs1 strain (AID 173);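 further: 0% = growth of vehicle-only control cultures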; conditions: S. cerevisiae sgs1 mutant, stronger effect = higher value
Summary of the method: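 Vehicle-treated cultures served as reference for growth inhibition of a yeast strain altered in DNA damage repair or cell cycle control after compound exposure.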

[14] = NCI Yeast Anticancer Drug Screen. Data for the mlh1 rad18 strain (AID 175); conditions: S. cerevisiae mlh1 rad18 strain growth inhibition, stronger effect = higher value
Summary of the method: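 Inhibition values reflect reduced growth of mutant yeast versus vehicle-treated controls following compound exposure; the mutations affect DNA damage repair.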

[15] = NCI Yeast Anticancer Drug Screen. Data for the rad18 strain (AID 177); conditions: S. cerevisiae rad18 mutant growth inhibition, stronger effect = higher value
Summary of the method: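 Steps: expose repair-mutant yeast to compound; measure growth; express as inhibition relative to vehicle control.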

[16] = at 5.0 µM (retest, dose inferred, filed as 0.5)
[17] = at 50.0 µM (retest, dose inferred, filed as 5.0)

Measured: growth inhibition

CCCCCCCCCC[Se]C#N
active: [2]; at 33.0 µM 76% | [2]; at 100.0 µM 97% | [3]; at 100.0 µM 95% | [4]; [17] 99% | [4]; at 50.0 µM 99.4% | [4]; at 100.0 µM 97% | [5]; [17] 99% | [5]; at 50.0 µM 99.6% | [5]; at 100.0 µM 77% | [6]; at 100.0 µM 99% | [7]; [17] 99% | [7]; at 50.0 µM 99.3% | [9]; [17] 99% | [9]; at 50.0 µM 97.3% | [10]; [17] 99% | [10]; at 50.0 µM 99.5% | [10]; at 100.0 µM 90% | [11]; at 100.0 µM 79% | [12]; at 100.0 µM 90% | [13]; at 100.0 µM 96% | [14]; [17] 99% | [14]; at 50.0 µM 99.3% | [15]; at 100.0 µM 98%
inactive: [1]; at 1.2 µM -4% | [1]; at 3.7 µM 2% | [1]; at 11.0 µM -3% | [1]; at 33.0 µM 6% | [1]; at 100.0 µM 48% | [2]; at 1.2 µM 4% | [2]; at 3.7 µM 6% | [2]; at 11.0 µM 23% | [3]; at 1.2 µM -2% | [3]; at 3.7 µM 0% | [3]; at 11.0 µM 0% | [3]; at 33.0 µM 16% | [4]; at 1.2 µM 2% | [4]; at 3.7 µM -38% | [4]; [16] 30% | [4]; at 11.0 µM 14% | [4]; at 33.0 µM 52% | [5]; at 1.2 µM 1% | [5]; at 3.7 µM 4% | [5]; [16] 30% | [5]; at 11.0 µM 6% | [5]; at 33.0 µM 19% | [6]; at 1.2 µM -1% | [6]; at 3.7 µM -2% | [6]; at 11.0 µM 4% | [6]; at 33.0 µM 31% | [7]; [16] 46% | [8]; at 1.2 µM -1% | [8]; at 3.7 µM 0% | [8]; at 11.0 µM -4% | [8]; at 33.0 µM -7% | [8]; at 100.0 µM -3% | [9]; [16] 15% | [10]; at 1.2 µM 0% | [10]; at 3.7 µM -2% | [10]; [16] 4% | [10]; at 11.0 µM -2% | [10]; at 33.0 µM 5% | [11]; at 1.2 µM -2% | [11]; at 3.7 µM 7% | [11]; at 11.0 µM -1% | [11]; at 33.0 µM -2% | [12]; at 1.2 µM -1% | [12]; at 3.7 µM 0% | [12]; at 11.0 µM 6% | [12]; at 33.0 µM 26% | [13]; at 1.2 µM -1% | [13]; at 3.7 µM 1% | [13]; at 11.0 µM 13% | [13]; at 33.0 µM 54% | [14]; [16] 51% | [15]; at 1.2 µM 4% | [15]; at 3.7 µM 6% | [15]; at 11.0 µM 18% | [15]; at 33.0 µM 63%
